# Bioassay records as filed in PubChem BioAssay.
# SARS PLpro yeast: SARS-CoV PLP inhibition in yeast. S. cerevisiae expressing SARS-CoV PLpro, growth rescue. Potency, µM (series often up to 32.9 µM), inactives show at the highest dose activity, positive = growth rescue, most hits filed as activators. 330,000 compounds, 0.19% hits. AID 485353; calls by dose curve; further: 0% is about no effect; nearly all actives have a fitted effect of over 55% in size
# Pf growth 48h: P. falciparum growth inhibition at 48 hours (one generation); AID 504832; 310,000 compounds, 5.9% hits; Potency, µM (series often up to 28.7 µM), inactives show top-dose activity change, negative = inhibition, actives largely listed as inhibitors; P. falciparum luciferase growth in erythrocytes, 48 h; further: on the % scale 0 is the no-effect control and ±100 the full control effect
#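 Cell-based growth assay: transgenic P. falciparum expressing firefly luciferase, cultured in red cells within RPMI 1640 containing 0.5% w/v Albumax, 24 mM bicarbonate and gentamycin. A drop in luciferase activity indicates inhibition.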
# Pf growth 96h: inhibits malaria parasite growth, 96 h; 320,000 compounds, 6.9% hits; AID 504834; P. falciparum luciferase reporter growth, 96 h; Potency, µM (doses to about 28.7 µM), without a hit: top-dose activity change, negative = inhibition, usual class: inhibitors; further: on the % scale 0 is the no-effect control and ±100 the full control effect
#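 Cell-based qHTS: luciferase-tagged P. falciparum in erythrocytes (2% hematocrit, 0.05% parasitemia final) incubated with compounds for 96 hours, 37 C, 5% CO2; luciferase detection reagent then added and luminescence measured.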
# HCV inh: HCV inhibition; Potency, µM (titrated, usually from 41.8 µM), for inactives: at the top dose activity change, negative = inhibition, actives largely listed as inhibitors; 340,000 compounds, 3.4% hits; Huh7.5.1 HCVcc-Cre infection, luciferase reporter, 44 h; further: on the % scale 0 is the no-effect control and ±100 the full control effect
#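 Infectious HCV cell culture screen: compound-treated cells (1,000/well, pre-plated 4 h) are infected with HCVcc-Cre at roughly 0.5 moi and grown 44 h. Infection is quantified by luciferase signal after 15 min substrate incubation at room temperature.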
# AMA1 RON2 block: disrupts binding of P. falciparum AMA1 to RON2; Potency, µM (top dose mostly 58.2 µM), for inactives: at the top dose activity change, negative = inhibition, actives largely listed as inhibitors; 360,000 compounds, 0.2% hits; AlphaScreen AMA1-biotinylated RON2 peptide binding;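 further: 0% = vehicle wells and -100% = peptide control; nearly all actives have a fitted effect of over 45% in size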
#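 AMA1 (3D7) with his tag at 25 nM final met compounds first, then biotinylated RON2 peptide at 25 nM; detection used donor plus acceptor beads, 10 µg/mL apiece, read by AlphaScreen after 30 min at room temperature.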
# NS1 inh: influenza NS1 inhibition; Potency, µM (doses to about 46.1 µM), without a hit: top-dose activity, positive = more growth; 270,000 compounds, 0.4% hits; AID 2326; calls by dose curve; further: actives are rising curves; nearly all actives have a fitted effect of over 50% in size
#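 Recovery from NS1-induced slow growth read by OD600 in budding yeast switched to galactose assay medium (pH 6.0, -URA) at 1:100 dilution. Compound 23 nl per well; the matching strain lacking NS1 serves as control.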
# * = called active by the depositor; ? = inconclusive; nt = not tested or not shown; [ ] = dose if it differs, or a comment. In the library only some 12% were active in any assay of this set; here they are far more common. Unless noted, the call rests on the fitted dose curve; in most records, active means well fitted curve in the direction sought with a large enough effect; inconclusive means small, poorly fitted or top-dose-only effect, or another doubt; inactive means no such curve, though single readings can be large; an effect the other way counts as inactive or inconclusive. Potency means the concentration at half of the fitted maximal effect.
SMILES,SARS PLpro yeast,Pf growth 48h,Pf growth 96h,HCV inh,AMA1 RON2 block,NS1 inh
O=C(NCC1CCCO1)c1nc2c(nnn2Cc2ccccc2Cl)c(=O)[nH]1 (configuration not stated),28%,-24%,13µM*,8%,7%,2%
COc1ccc(C2/C(=C(/O)c3ccc(Br)cc3)C(=O)C(=O)N2C)cc1 (configuration not stated),1%,0%,0.93µM*,15%,4%,3%
OCCN1CCN(Cc2ccc3ccccc3c2)CC1,4%,-1%,4%,12%,?,-12%
Fc1cccc2sc(N3CCCC3)nc12,0%,92%,64%,-29%,-8%,-6%
CCn1c(SCC(=O)Nc2cc(C)on2)nnc1-c1c[nH]c2ccccc12,0%,?,?,-17%,25%,10%
CC(C)c1cc(Cn2c3ccccc3c(=O)n2C(C)Cn2cc(CCc3ccccc3)nn2)on1 (configuration not stated),nt,nt,nt,nt,-8%,nt
Cc1cccn2c(=O)c3cc(C(=O)NCc4ccco4)c(=N)n(C4CCCCC4)c3nc12,1%,9.3µM*,20%,?,14%,8%
c1ccc(-c2nn3c(C4COc5ccccc5O4)nnc3s2)cc1 (configuration not stated),nt,nt,nt,nt,nt,-46%
COc1cc2[nH]c3c(Cl)ncnc3c2cc1OC,-4%,?,?,-21%,-4%,-6%
Cc1ccc(C(=O)Nc2ccccc2C(=O)NC(C(=O)O)C(C)C)cc1 (configuration not stated),-2%,12µM*,?,-3%,-7%,2%
CCN(C(=O)c1nn(-c2ccc(OC)cc2)c(=O)c2c1c1ccccc1n2C)c1ccc(OC)cc1,-3%,-11%,-1%,20%,18%,nt
CCC1CCCCN1CCCNC(=O)CNC(=O)c1nn(-c2ccc(OC)c(Cl)c2)c(=O)c2ccccc12 (configuration not stated),1%,5.2µM*,?,?,-12%,0%
CCn1cc(C(=O)O)c(=O)c2cc(F)c(N3CCN(C(=S)NC(=O)c4ccc(F)cc4)CC3)cc21,-1%,?,?,-11%,106%,-2%
CCCC(c1nnnn1CC(=O)OCC)N(Cc1cc2c(C)cc(C)cc2[nH]c1=O)C1CCCC1 (configuration not stated),-3%,13µM*,nt,12%,5%,-1%
Cc1ccc(-c2nn3c(C)nnc3c3ccccc23)cc1S(=O)(=O)NCc1ccccc1,-6%,?,8.3µM*,?,3%,6%
S=C(NCc1ccc(Cl)cc1)NN1CCOCC1,1%,-4%,35%,19%,9%,2%
COc1ccc(NC(=O)CSc2nnc(Cc3cccn3C)n2-c2ccc(OC)cc2)cc1,-4%,?,?,-9%,3%,7%
COc1ccc(-n2nnnc2/C=C\Nc2ccccc2C(=O)c2ccccc2)cc1,5%,?,8.3µM*,7.9µM*,-3%,13%
Cc1ccccc1Nc1c(-c2cccnc2)nc2ccccn12,1%,?,-22%,-19%,-6%,-6%
CCOC(=O)c1nc(NCc2cccc(OC)c2)c2ccccc2n1,1%,-1%,78%,-13%,5%,-6%
Cc1ccc(C2=NN(C(=O)CSc3nc4ncc(Cl)cc4[nH]3)C(c3ccco3)C2)cc1 (configuration not stated),-14%,-13%,12µM*,-14%,8%,nt
O=C(Nc1cccc(C(F)(F)F)c1)c1ccco1,-21%,-2%,-15%,10µM*,7%,-121%
O=C(Cn1cc2c(n1)CCCCC2)NC1CCN(Cc2ccccc2)CC1,-3%,nt,12µM*,?,1%,5%
CCCCCn1c(SCc2cccc(C)c2)nc2c1c(=O)[nH]c(=O)n2C,0%,?,9.3µM*,?,-6%,?
COC(=O)c1ccc2nc(C3CCCCC3)c3c(c2c1)CCC3,nt,nt,nt,-10%,12%,nt
SMILES,SARS PLpro yeast,Pf growth 48h,Pf growth 96h,HCV inh,AMA1 RON2 block,NS1 inh
COc1ccc(C(=O)O)cc1S(=O)(=O)NC(C)C,1%,1%,57%,3%,-8%,-1%
CN(CC(=O)Nc1ccccc1Cl)C(=O)CCc1nc2ccccc2c(=O)[nH]1,-2%,?,?,11%,-13%,nt
C[C@@H]1CC2OC(=O)[C@@]3(C)C(=O)CC[C@@](C)(C23)[C@@]1(O)CCc1ccoc1 (some centres not stated),1%,4%,40%,4%,3%,1%
O=C(/C=C/c1ccc(O)cc1)c1ccc(NC2=C(N3CCCCC3)C(=O)c3ccccc3C2=O)cc1,-1%,0.52µM*,0.17µM*,10µM*,-10%,26%
CC(Cc1ccc(Cl)cc1)N1CCC(n2nccc2NC(=O)C2CCCC2)CC1 (configuration not stated),2%,10µM*,?,?,5%,14%
CCOc1ccc(NC(=O)CC2C(=O)N(c3ccccc3)C(=O)N2Cc2ccco2)cc1 (configuration not stated),-1%,8%,-65%,-27%,-5%,-4%
Cc1cc(C)n(S(=O)(=O)c2cc(Cl)ccc2Cl)n1,6%,10µM*,0%,20%,-11%,-1%
NS(=O)(=O)c1ccc(CCNCc2cc(Cl)ccc2OCc2ccccc2)cc1,1%,?,?,22µM*,-4%,18%
Cc1c(Cl)ccc2c(C(=O)NCCN3CCCCC3)cc(-c3ccccn3)nc12,-2%,?,?,5.6µM*,8%,1%
Cc1ccc(CNC(=O)Cn2nnc(C(=O)Nc3cc(C)ccc3C)c2N)cc1,?,0%,6%,0%,-7%,-10%
C=CCNc1cc(F)ccc1S(=O)(=O)NCC=C,20%,nt,nt,-5%,17%,nt
C[C@H]1CCC/C=C/C2C[C@H](O)CC2[C@H](O)/C=C/C(=O)O1 (some centres not stated),13%,2.9µM*,2.1µM*,?,11%,-9%
Cc1cc(NC(=O)CCC(=O)N(c2ccc(F)cc2)C(C(=O)NC2CCCC2)c2ccc(C)o2)no1 (configuration not stated),0%,9.3µM*,32%,-11%,0%,-9%
C[n+]1ccccc1/C=C/c1ccc2ncccc2c1,-3%,1.2µM*,?,-30%,0%,-2%
CC(C)(C)NCC(O)c1cc(Cl)c(N)c(C(F)(F)F)c1 (configuration not stated),nt,13µM*,8.5µM*,nt,nt,nt
O=C(Cn1ncc(Cl)c(Cl)c1=O)N1CCN(S(=O)(=O)c2ccc3ccccc3c2)CC1,-18%,-14%,?,5.6µM*,-17%,19%
Cc1ccc(-n2nc3ccc(NC(=S)NC(=O)/C=C/c4ccco4)cc3n2)cc1,8%,64%,1.9µM*,2%,-1%[11.6 µM],14%
COc1ccc(-c2nn(CCC#N)cc2C(=O)Nc2ccccc2)cc1OC,1%,72%,-12%,6%,4%,16%
Oc1ccc(C(=C(Cl)Cl)c2ccc(O)cc2)cc1,-2%,2.9µM*,2.3µM*,nt,nt,-32%
Cc1c(NC(=O)c2cc(-n3cnnc3)ccc2Cl)cccc1-c1nc2ccccc2s1,1%,44%,60%,?,-2%,5%
